In PubChem BioAssay AID1159580 (chemical genetic matrix, 2015):
Several values for one entry are separate records, joined by “and”; a condition that tells them apart may be missing. Equal values may be shown once. The campaign covered roughly 5,500 compounds. About 2,000 (36%) were called active. Roughly 18% stayed inconclusive and do not appear here. No stated cut-off is given here; in the data, active means normalized growth mostly below about 0.91 (no sharp cut-off); inconclusive means no clear call, values can overlap the other calls; inactive means mostly above about 0.92. Some of the results follow.

Test: chemical genetic growth profiling, strain panel (AID 1159580);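 further: tested at 20 µM; growth read once vehicle control cultures reached saturation at 30 °C; 1 = growth at the plate median or of vehicle wells; lower values mean less growth of the strain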
Conditions: S. cerevisiae deletion strains, growth OD

Measured: normalized growth

CCCCC(=O)N(Cc1ccc(-c2ccccc2-c2nn[nH]n2)cc1)[C@H](C(=O)O)C(C)C
inactive: locus YAL013W, strain DEP1, hits give low values 0.992 | locus YAL021C, strain ccr4, hits give low values 0.974 | locus YAL026C, strain drs2, hits give low values 0.982 | locus YAL030W, strain snc1, hits give low values 0.993 | locus YBL061C, strain skt5, hits give low values 0.994 | locus YBR009C, strain hhf1, hits give low values 0.986 | locus YBR021W, strain FUR4, hits give low values 0.993 | locus YBR023C, strain chs3, hits give low values 1 | locus YBR171W, strain sec66, hits give low values 0.986 | locus YBR229C, strain ROT2, hits give low values 1 | locus YBR231C, strain swc5, hits give low values 1.01 | locus YBR279W, strain paf1, hits give low values 1 | locus YCL011C, strain gbp2, hits give low values 0.981 | locus YCL016C, strain dcc1, hits give low values 0.98 | locus YCL029C, strain bik1, hits give low values 0.962 | locus YCL061C, strain MRC1, hits give low values 0.971 | locus YCL069W, strain vba3, hits give low values 0.99 | locus YCR088W, strain abp1, hits give low values 0.99 | locus YDL005C, strain med2, hits give low values 1 | locus YDL035C, strain GPR1, hits give low values 0.987 | locus YDL040C, strain nat1, hits give low values 0.992 | locus YDL074C, strain BRE1, hits give low values 1 | locus YDL101C, strain DUN1, hits give low values 0.988 | locus YDL134C, strain PPH21, hits give low values 1.01 | locus YDL185W, strain tfp1, hits give low values 0.932 | locus YDL192W, strain arf1, hits give low values 0.972 | locus YDR001C, strain nth1, hits give low values 0.974 | locus YDR069C, strain doa4, hits give low values 0.993 | locus YDR101C, strain arx1, hits give low values 0.995 | locus YDR137W, strain rgp1, hits give low values 0.969 | locus YDR150W, strain NUM1, hits give low values 0.972 | locus YDR159W, strain sac3, hits give low values 0.946 | locus YDR162C, strain NBP2, hits give low values 0.982 | locus YDR195W, strain ref2 1 | locus YDR297W, strain sur2, hits give low values 0.994 | locus YDR318W, strain mcm21, hits give low values 0.979 | locus YDR334W, strain swr1, hits give low values 0.987 | locus YDR335W, strain msn5, hits give low values 0.994 | locus YDR388W, hits give low values 0.989 | locus YDR392W, strain spt3, hits give low values 0.979 | locus YDR502C, strain sam2, hits give low values 0.98 | locus YEL003W, strain gim4, hits give low values 0.968 | locus YEL037C, strain rad23, hits give low values 0.987 | locus YEL061C, strain CIN8 (second series), hits give low values 0.976 | locus YEL061C, strain CIN8, hits give low values 0.985 | locus YER015W, strain faa2, hits give low values 1.01 | locus YER016W, strain bim1, hits give low values 0.999 | locus YER110C, hits give low values 0.973 | locus YER111C, strain swi4, hits give low values 0.986 | locus YER155C, strain BEM2 (second series), hits give low values 1.03 | locus YER155C, strain BEM2, hits give low values 0.994 | locus YER167W, strain BCK2, hits give low values 0.954 | locus YFR010W, strain ubp6, hits give low values 0.995 | locus YGL078C, strain dbp3, hits give low values 0.97 | locus YGL086W, strain mad1, hits give low values 0.971 | locus YGL167C, strain pmr1, hits give low values 0.999 | locus YGL173C, strain kem1, hits give low values 1 | locus YGL227W, strain vid30, hits give low values 0.985 | locus YGL240W, strain doc1, hits give low values 1.01 | locus YGL248W, strain PDE1, hits give low values 0.991 | locus YGL253W, strain hxk2, hits give low values 0.986 | locus YGR078C, strain PAC10, hits give low values 0.988 | locus YGR135W, strain pre9, hits give low values 0.982 | locus YGR229C, strain SMI1, hits give low values 0.969 | locus YGR252W, strain gcn5, hits give low values 1.1 | locus YHR013C, strain ard1, hits give low values 1 | locus YHR027C, strain rpn1, hits give low values 0.994 | locus YHR030C, strain SLT2, hits give low values 0.984 and 0.959 | locus YHR079C, strain IRE1 (second series), hits give low values 0.978 | locus YHR079C, strain IRE1, hits give low values 0.955 | locus YHR094C, strain hxt1, hits give low values 0.972 | locus YHR129C, strain ARP1, hits give low values 0.999 | locus YHR142W, strain chs7, hits give low values 0.96 | locus YHR200W, strain rpn10, hits give low values 0.974 | locus YIL066C, strain RNR3, hits give low values 0.991 | locus YIL073C, strain SPO22, hits give low values 0.887 | locus YIL125W, strain kgd1, hits give low values 0.954 | locus YIR030C, strain dcg1, hits give low values 0.991 | locus YJL092W, strain hpr5, hits give low values 0.986 | locus YJL095W, strain BCK1 (second series), hits give low values 0.996 | locus YJL095W, strain BCK1, hits give low values 0.992 and 0.987 | locus YJL115W, strain asf1, hits give low values 0.971 | locus YJL129C, strain trk1, hits give low values 1.01 | locus YJL134W, strain LCB3, hits give low values 0.992 | locus YJL154C, strain vps35, hits give low values 0.986 | locus YJL164C, strain tpk1, hits give low values 0.988 | locus YJL166W, strain qcr8, hits give low values 0.999 | locus YJL168C, strain set2, hits give low values 0.984 | locus YJL187C, strain SWE1 (second series), hits give low values 0.983 | locus YJL187C, strain SWE1, hits give low values 0.99 | locus YJR043C, strain POL32, hits give low values 0.979
